Laboratory results published in PubChem BioAssay.
The source made the active and inactive calls.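 How the source made its calls: active means compounds killing one labelled cell type while sparing the other, by normalised counts and ratio limits, not self-fluorescent; inactive means the rest.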

Test: EMT-state selective cytotoxicity in co-culture – imaging, PC-3E GFP, TEM4-18 mCherry, primary screen (AID 1345086);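 further: cells exposed to compound for 72 h before imaging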;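 on red/green cell ratio (normalised): normalised mesenchymal count divided by normalised epithelial count so high means epithelial killing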
Conditions: PC-3E GFP / TEM4-18 mCherry co-culture, imaging cell counts, at 1 µM; for red/green cell ratio (normalised): actives lie on both sides, counts scaled to control wells, 1 = unselective
[1] = measured here: epithelial PC-3E GFP cell survival
[2] = measured here: mesenchymal TEM4-18 mCherry cell survival

SMILES	red/green cell ratio (normalised)	normalised cell number [1]	normalised cell number [2]
CC(=O)OC1CCC2(C)C(=CC=C3C2CCC2(C)C3CCC2C(C)/C=C/C(C)C(C)C)C1(C)C (stereo unspecified)	1.04 (inactive)	0.92	0.96
COc1cc2c(cc1OC)Cc1cc(OC)c(OC)cc1Cc1cc(OC)c(OC)cc1C2	1.03 (inactive)	1.01	1.04
CO[C@H]1OC(COCc2ccccc2)C(O)[C@@H]2OC(=O)N[C@H]12 (stereo partly specified)	1.08 (inactive)	0.88	0.95
CC(=O)NCCc1ccc(O)c(-c2c(O)c(O)c3c(c2O)C(=O)c2c(cc(O)c(C(=O)O)c2C(=O)O)C3=O)c1	1.13 (inactive)	0.95	1.07
COc1cc(/C=C/C(=O)O)cc(OC)c1	1.01 (inactive)	0.91	0.93
Clc1ccc(Br)cc1OCC1CCCNC1 (stereo unspecified)	0.91 (inactive)	1.28	1.17
C[C@H]1C[C@H]2C(=O)O[C@H]([C@@H](C)CCCC[C@@H](C)O)C[C@@H](O)[C@H](C)C(=O)NC(Cc3ccccc3)C(=O)N2C1 (stereo partly specified)	0.93 (inactive)	1.14	1.05
O=C1OCC[C@@H]1Oc1ccc(Oc2cnc3ccc(Cl)cc3n2)cc1	0.83 (inactive)	1.22	1.01
COC(=O)CCC(C)[C@H]1CCC2C3C(C[C@H](O)[C@@]21C)[C@@]1(C)CC[C@@H](O)C[C@H]1C[C@H]3O (stereo partly specified)	1.15 (inactive)	0.89	1.02
COC(=O)C[C@H]1C2(C)CC34OC5(C)O[C@]6(C7/C(=C(/O)C(C)C)C(=O)O[C@@H](c8ccoc8)[C@]7(C)C(OC(C)=O)[C@@H](OC(C)=O)[C@]6(O5)C13C)[C@H](OC(C)=O)[C@@]4(O)C2OC(=O)C(C)C (stereo partly specified)	1.02 (inactive)	1.08	1.1
CC(C)(C)OC(=O)NCCCC(NC(=O)C(Cc1ccccc1)NC(=O)OC(C)(C)C)C(=O)O (stereo unspecified)	0.88 (inactive)	1.24	1.1
CC(=O)C1=C(O)C=C2Oc3c(C(N)=O)c(O)cc(O)c3[C@@]2(C)C1=O	1.13 (inactive)	0.92	1.04
CC(C)CCCC(C)C1CCC2C3CC[C@H]4C[C@@H](O)CC[C@]4(C)C3CC[C@]12C (stereo partly specified)	1.05 (inactive)	1.04	1.1
CC(C)[C@@H]1CC[C@]2(CO2)[C@@H]2C(=O)OCC(C(=O)O)=C[C@H]21	1.02 (inactive)	1.02	1.05
O=C(Cc1ccccc1)NCC1O[C@@H](OC2C(NC(=O)Cc3ccccc3)C[C@@H](NC(=O)Cc3ccccc3)[C@H](OC3OC(COS(=O)(=O)O)[C@@H](OS(=O)(=O)O)[C@H](NC(=O)Cc4ccccc4)[C@H]3OS(=O)(=O)O)[C@H]2OS(=O)(=O)O)[C@H](OS(=O)(=O)O)[C@@H](OS(=O)(=O)O)C1OS(=O)(=O)O (stereo partly specified)	1.14 (inactive)	0.9	1.03
C[C@@H]1CC[C@@]23CCC4(C)[C@@](C=CC5[C@@]6(C)CCC(=O)C(C)(C)C6CC[C@]54C)(OC2=O)C3[C@H]1C (stereo partly specified)	1.03 (inactive)	0.95	0.98
COc1ccc2cc(C(C)=O)ccc2c1	1.13 (inactive)	0.99	1.12
Cc1c(F)c(F)cc2c(=O)n(N)c(=O)n(C3CC3)c12	0.9 (inactive)	0.79	0.71
C[C@H](O)[C@@H]1N[C@H]2N(C1=O)c1ccccc1C21CC2C(=O)NC1c1nc3ccccc3c(=O)n12 (stereo partly specified)	1.08 (inactive)	0.88	0.95
CC(CC(=O)N1C(=O)OC[C@H]1c1ccccc1)N1CCOC1=S (stereo partly specified)	0.87 (inactive)	1.09	0.95
C/C=C\C(=O)O[C@@H]1[C@H](O)[C@@H](O)CO[C@@H]1C	1.01 (inactive)	0.99	0.99
CC(C)CC1C(=O)OC(C(C)C)C(=O)N(C)C(C(C)C)C(=O)OC(C(C)C)C(=O)N(C)C(C(C)C)C(=O)OC(C(C)C)C(=O)N1C (stereo unspecified)	0.99 (inactive)	1.17	1.15
